Assay outcomes from PubChem.
Insulin prom inh: TRM-6 insulin promoter activity inhibition; actives 0.9% (n = 130,000); AID 1273; TRM-6 cells (human fetal islet line), insulin promoter-eGFP reporter, imaging; reporter expression induced with tamoxifen; inhibition, % at 2 µM;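 active = inhibition above the mean plus 3 SD, with well images judged a real hit on visual review, cut at about 60% in these data, passing the limit was not always enough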
ROMK primary: modulates human ROMK potassium channel activity; actives 2% (n = 130,000); B-score at 10 µM; P48048; Tet-inducible ROMK, thallium flux fluorescence; actives lie on both sides;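 active = signal ratio slope over the read window, or its plate-corrected B-score, at least 3 SD from the plate mean, either direction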;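 also: B-score of the F/F0 ratio slope over 7 to 12 s after thallium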
Target sequence (P48048 whole entry, looked up): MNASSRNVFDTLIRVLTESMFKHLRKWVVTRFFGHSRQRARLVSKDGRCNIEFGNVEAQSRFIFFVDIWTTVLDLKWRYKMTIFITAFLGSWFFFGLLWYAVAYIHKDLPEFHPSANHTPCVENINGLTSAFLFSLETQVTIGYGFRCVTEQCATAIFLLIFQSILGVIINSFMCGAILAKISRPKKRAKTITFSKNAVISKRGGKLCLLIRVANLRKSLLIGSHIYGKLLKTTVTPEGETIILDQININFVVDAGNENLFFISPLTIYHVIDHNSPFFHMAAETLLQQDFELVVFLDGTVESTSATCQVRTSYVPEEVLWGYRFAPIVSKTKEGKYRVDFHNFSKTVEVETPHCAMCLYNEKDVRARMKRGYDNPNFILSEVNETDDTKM
Lmaj promast: Leishmania major promastigote growth inhibition. Leishmania major promastigotes, resazurin fluorescence viability. inhibition, % at 10 µM. actives 9% (n = 200,000); in the data active = inhibition above about 50%;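 also: promastigotes grown with compound for 44 hours at 28 °C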
Insulin prom up: MIN6 insulin promoter up-regulation | MIN6 insulin promoter-GFP reporter, high-content imaging; active compounds read high | z-score at 5 µM | actives 0.3% (n = 190,000);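 active = z-score above 3 at 5 µM with at least 500 cells counted in the well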
WT yeast gro inh: growth inhibition of WT yeast, mitochondrial fusion screen. mitochondrial fusion phenotypic screen, WT strain. inhibition, % at 10 µM. actives 2.1% (n = 190,000). AID 1362; in the data active = inhibition above about 58%; tested in S. cerevisiae
KCC2 mod: modulates chloride dependent transport by human KCC2. Q9H2X9. KCC2 cells, thallium flux FluoZin-2 fluorescence. B-score of Tl+ flux slope (higher = more flux/activation; lower = inhibition) at 10 µM. actives 2.2% (n = 190,000). AID 1456;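 active = thallium flux slope and its plate-corrected score both differing from the plate sample mean at a set confidence after two filtering rounds, in either direction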;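 also: slope of fluorescence scaled to starting intensity during 10 to 20 s after thallium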
Numbers stand for hits; n = inactive; x = no result shown. This is a sample that favours compounds with a hit; in the whole collection about 12% have one here.

SMILES | Insulin prom inh | ROMK primary | Lmaj promast | Insulin prom up | WT yeast gro inh | KCC2 mod
Cc1nnn(-c2nonc2N)c1C(=O)N/N=C/c1ccccc1O | n | x | n | n | n | n
O=C(O)c1ccccc1-c1ccccc1C(=O)NNc1ccc([N+](=O)[O-])cc1 | x | n | x | x | x | n
CCOC(=O)C1(CCOc2ccccc2)CCN(Cc2cccc3c2OCO3)CC1 | x | x | 91 | n | n | n
OC(CNCc1ccco1)COc1ccccc1 (stereo not drawn) | x | x | n | n | n | x
Cc1ccc(-n2c(=O)c3c4c(sc3n(Cc3cc(=O)n5ccccc5n3)c2=O)CCC4)cc1C | n | x | 74 | n | n | n
COC(=O)c1[nH]c2ccccc2c1NC(=O)CN1CC(C)OC(C)C1 (stereo not drawn) | n | x | n | n | n | x
CN1CCN(C(=S)NC(=O)/C=C/c2cccs2)CC1 | x | x | x | n | x | n
O=C(Nc1nc(-c2ccccc2)cs1)C1CCCN(S(=O)(=O)c2ccccc2)C1 (stereo not drawn) | x | x | n | n | n | x
CSc1ccc(C#N)cc1NC(=O)c1ccc(Cl)nc1 | n | n | n | n | n | x
Cc1ccc(OCC(=O)N/N=C\c2c(C)n(C)c3ccccc23)c([N+](=O)[O-])c1 | x | n | n | n | n | n
O=C(CNc1ccc2ccccc2c1)N/N=C/c1ccc([N+](=O)[O-])o1 | n | x | 100 | n | n | n
Cc1cccc(CCNC(=O)CN(C)S(=O)(=O)c2ccc3c(c2)c(=O)n(C)c(=O)n3C)c1 | x | x | n | n | n | n
CN(C)c1nc(Cl)nc(NCCOc2ccccc2)n1 | 65.5 | n | n | n | n | n
COC(=O)C(NC(=O)c1ccccc1)=C1CCCCC1 | n | n | n | n | n | x
COc1ccc(C2C=C(C)Nc3nc4ccccc4n32)cc1 (stereo not drawn) | x | n | n | n | n | n
O=[N+]([O-])c1ccc2nc(-[n+]3c(-c4ccccc4)cc(-c4ccccc4)cc3-c3ccccc3)[nH]c2c1 | n | x | 89 | n | n | n
CC(C)(C)n1nnnc1C(c1ccncc1)N1CCCCCC1 (stereo not drawn) | n | n | n | x | n | n
CC(=O)NNC(=S)NCCc1ccccc1 | n | n | n | n | n | n
Cc1[nH]c2ccccc2c1N=Nc1ccccc1F | x | n | n | n | 72 | n
CN1CCN(S(=O)(=O)c2ccc(N(C)CC(=O)Nc3ccc(F)cc3)nc2)CC1 | x | n | n | x | n | n
COc1ccc(NC(=S)Nc2ccc(OCc3ccccc3)cc2)c(OC)c1 | x | x | n | n | 67 | n
COc1ccc(CC(=O)NCc2n[nH]c(=S)n2-c2cccc(C)c2)cc1 | 71 | n | n | n | n | n
O=C(Nc1cc(Oc2ccc(Cl)cc2)cc([N+](=O)[O-])c1)c1ccco1 | n | x | 64 | n | n | n
CCCCn1c(SCC(=O)N(CC)C2CCS(=O)(=O)C2)nc2cc(S(N)(=O)=O)ccc21 (stereo not drawn) | n | n | n | n | n | n
O=C(Nc1cccc(C(=O)N2CCN(c3ccc(F)cc3)CC2)c1)c1ccccc1 | n | n | n | n | n | n
SMILES | Insulin prom inh | ROMK primary | Lmaj promast | Insulin prom up | WT yeast gro inh | KCC2 mod
COC(=O)[C@@H](NC(=O)Nc1cccc(OC)c1)C(C)C | n | x | n | 3 | n | n
COc1ccc(S(=O)(=O)Cc2ccc(C(=O)N3CCN(C4CCCCC4)CC3)o2)cc1 | x | x | 99 | n | n | x
Cc1cc2nc(-c3ccc(SCC(=O)N4CCN(C(=O)c5ccco5)CC4)nc3)[nH]c2cc1C | n | x | n | n | n | n
CCS(=O)(=O)c1ccc(OC)c(N=Nc2ccc(O)c3ncccc23)c1 | x | n | 100.0 | n | n | n
COc1ccc(-c2nc(-c3cccc(C)c3)nc(N3CCN(C)CC3)c2C#N)cc1 | x | n | 86 | n | n | x
CC(C)Oc1cccc(C(=O)NC(=S)Nc2ccccc2)c1 | n | x | 86 | n | n | 46
Cc1ccccc1Nc1nc(N)nc(COC(=O)c2cccc(S(=O)(=O)N(C)C)c2)n1 | n | n | 65.7 | n | n | n
N#Cc1cccc(C#N)c1Oc1ccc(N)cc1 | x | x | x | n | x | n
COc1ccc(C2CC(=O)c3cnc(Nc4cc(C)cc(C)c4)nc3C2)cc1 (stereo not drawn) | n | x | n | n | 69 | n
Cc1[nH]nc2c1C(c1ccc(-c3ccccc3C#N)o1)C(C#N)=C(N)O2 (stereo not drawn) | n | n | 100.1 | n | n | x
CCC(C)NC(=O)Cn1c(=O)n(CCCCCC(=O)Nc2ccccc2)c(=O)c2sccc21 (stereo not drawn) | n | n | n | n | n | n
N=c1n(CCN2CCOCC2)c2ccccc2n1CC(=O)c1ccc(Cl)c(Cl)c1 | x | -4.86 | 65.6 | n | n | n
CCc1ccc(Nc2nnc(SCn3nnc4ccccc4c3=O)s2)cc1 | n | n | n | x | n | x
Cc1cc(-c2ccccc2)nc(-c2ccccc2)c1C | x | n | n | n | 78 | n
COc1cccc(/C=N/n2c(N)c(S(=O)(=O)c3cccs3)c3nc4ccccc4nc32)c1 | n | x | n | n | n | n
O=C(Nc1nccs1)c1c(O)c2cccc3c2n(c1=O)CCC3 | n | x | 96 | n | n | n
CCn1c(C(=O)NCCCN2CCc3ccccc3C2)cc2sccc21 | x | x | 91 | n | n | n
CC1CCCCN1CCNC(=O)c1ccc2c(=O)n(CCc3ccccc3)c(=O)[nH]c2c1 (stereo not drawn) | n | n | 63 | x | n | n
Cc1csc(=Nc2cccnc2)n1CC1CCCCC1 | n | n | n | n | 73.2 | n
CCCN1C/C(=C/c2ccc3c(c2)OCO3)C(=O)/C(=C/c2ccc3c(c2)OCO3)C1 | n | x | 100 | n | n | n
O=C(NC1CCCCC1)c1ccc(S(=O)(=O)c2ccccc2Cl)c([N+](=O)[O-])c1 | n | n | n | x | n | n
Nc1c(S(=O)(=O)c2cccs2)c2nc3ccccc3nc2n1/N=C/c1cccc(O)c1 | x | x | 58 | n | n | n
CCc1cc(N2CCOCC2)cc2c1[nH]c1ccccc12 | x | x | n | n | n | n
O=C(COC(=O)c1cccc(F)c1)NC1CC1 | n | n | n | n | n | n
CCOC(=O)c1c(-c2ccccc2)oc2ccc(O)c(CN3CCN(C)CC3)c12 | n | n | 88.7 | n | n | n
SMILES | Insulin prom inh | ROMK primary | Lmaj promast | Insulin prom up | WT yeast gro inh | KCC2 mod
COc1cccc(N/C(SCc2cccc([N+](=O)[O-])c2)=C(/C#N)C(N)=O)c1 | n | n | 94 | n | n | n
COc1ccc(CN(CC2CCC(C(=O)O)CC2)C(=S)Nc2cccc(C)c2)cc1 (stereo not drawn) | x | n | n | 3.6 | n | n
O=C(CCN1CCc2ccccc2C1)c1ccc2c(c1)OCCO2 | n | x | 100 | n | n | n
COc1ccc(-c2ccnc3c(C(=O)O)cnn23)cc1 | x | x | n | n | n | n
CC(C)(C)CN1CCNC(=O)C1CC(=O)N1CCN(c2ccccc2)CC1 (stereo not drawn) | x | x | x | n | x | n
c1cc(CNC2C3CC4CC(C3)CC2C4)ccn1 (stereo not drawn) | n | n | 83 | n | n | n
CCN1CCCc2cc(CN(CCN3CCOCC3)C(=S)Nc3ccccc3OC)ccc21 | n | n | n | n | n | n
O=S(=O)(NCC1OCCc2ccccc21)c1ccc(S(=O)(=O)N2CCOCC2)cc1 (stereo not drawn) | n | x | n | n | n | n
CCn1c(SCC(=O)Nc2nccs2)nnc1-c1ccc(S(=O)(=O)N2CCCCC2)cc1 | n | x | 56.0 | n | n | n
